Bioassay records (PubChem BioAssay)
ULK1 primary – blocks human autophagy kinase ULK1 | AlphaScreen Atg13 phosphorylation by ULK1, luminescence | O75385 | 30,000 tested, 1.9% active | inhibition, % at 5.96 µM | AID 1259251; in the data active = inhibition above about 43%;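 note: 0% = median of compound wells and 100% = no enzyme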
ASK1 primary – inhibitors of human ASK1 kinase; inhibition, % at 7.44 µM; 22,000 tested, 0.99% active; AID 1159602; Q99683; AlphaScreen MKK6 phosphorylation by ASK1, luminescence; in the data active = inhibition above about 35%;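 note: 0% = median of compound wells and 100% = no enzyme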
* marks the source's active call; other numbers are inactive results; nt = not tested or not shown. The list is not random: actives were taken first. Their share in the collection is about 2.5%.

SMILES	ULK1 primary	ASK1 primary
c1ccc(N2CCN(c3nc(NC4CC4)c4ncn(C5CCCCC5)c4n3)CC2)nc1	-11	12
CC(C)n1cnc2c(NCCN3CCOCC3)nc(Nc3nc4ccccc4n3C)nc21	13	10
COc1cc2nc(Nc3nc4ccccc4n3C)nc(Nc3ccc4c(c3)OCO4)c2cc1OC	-1	-5
NC(=O)c1ccccc1Nc1nc(Nc2ccc(N3CCCC3=O)cc2)ncc1Cl	92*	-100
c1cncc(Nc2nc(NC3CC3)c3[nH]cnc3n2)c1	60*	-45
Cc1cnc(Nc2cccc(N3CCOCC3)c2)cc1Nc1ccccc1C(N)=O	82*	-4
COc1cc(Nc2nc(NCCOc3ccccc3)c3[nH]cnc3n2)cc(OC)c1OC	78*	17
Cc1ncn(-c2ccc(Nc3ncc4cccc(-c5cnn(CCN6CCOCC6)c5)c4n3)cc2)n1	63*	-9
CNC(=O)c1ccccc1Nc1cc(Nc2ccc(N3CCOCC3)cc2)ncc1C(F)(F)F	90*	1
c1cc(-n2cnc(N3CCOCC3)n2)ccc1Nc1ncc2ccc(-c3cn[nH]c3)cc2n1	74*	7
Cc1cncc2cccc(S(=O)(=O)N3CCCN(C(=O)CN)C[C@@H]3C)c12	67*	3
Cc1cc(Nc2ccccc2)nc(-c2ccc(C(=O)NC3CC3)cc2)n1	4	-15
Cc1nc(C)n(-c2ccc(Nc3nccc(-c4cncc5ccccc45)n3)cc2)n1	-3	21
OC1CCN(c2ccc(Nc3nccc(-c4cncc(N5CCOCC5)c4)n3)cc2)CC1	68*	6
Oc1ccc(CCNc2nc(Nc3cnccn3)nc3nc[nH]c23)cc1	11	-16
COc1cc(Nc2nc(N3CCN(c4ccccn4)CC3)nc3c2ncn3-c2ccsc2)cc(OC)c1OC	2	15
Cn1nnc(-c2ccc(Nc3nccc(-c4ccc(N5CCC(O)CC5)c(C#N)c4)n3)cc2)n1	28	0
O=C(OCCO)c1ccccc1O	0	nt
N#Cc1cc(-c2ccnc(Nc3ccc(N4CCOCC4)cc3)n2)cc(N2CCOCC2)c1	3	31
O=C(Cc1cn(-c2ccc(Cl)nn2)c2ccccc12)NCCN1CCOCC1	21	5
Cc1ncn(-c2ccc(Nc3ncc4cccc(-c5cn[nH]c5)c4n3)cc2)n1	44*	8
NS(=O)(=O)c1ccc(Nc2nccc(-c3ccccc3)n2)cc1	7	8
CC(C)n1cnc2c(NCCc3ccccn3)nc(Nc3ccc(OC(F)(F)F)cc3)nc21	-27	-5
OC1CCN(c2ccc(Nc3nccc(-c4cc(F)cc(N5CCOCC5)c4)n3)cc2)CC1	45*	31
CC(=O)Nc1ccc(Nc2nc(NCc3cccnc3)nc3c2ncn3-c2ccsc2)cc1	55*	11
SMILES	ULK1 primary	ASK1 primary
Nc1nc(NC2CC2)cc(-c2cccs2)n1	-8	-10
Cc1noc(C)c1-c1nc2c(NCCN(C(C)C)C(C)C)ncnc2n1C(C)C	-9	-5
FC(F)(F)c1ccc(Cn2cnc3c(NCc4cccc(C(F)(F)F)c4)nc(-c4ccc(N5CCOCC5)nc4)nc32)cc1	-2	28
O=C(Cc1cn(-c2ccc(Nc3ccncn3)nn2)c2ccccc12)NCc1cccnc1	9	-21
Nc1nc(NCCN2CCOCC2)cc(-c2ccc(N3CCOCC3)nc2)n1	-4	5
CCNc1ccc(N2CCC(C(=O)Nc3cc(OC)c(OC)c(OC)c3)CC2)nn1	6	-5
O=C(NCc1ccccc1)c1cc(N2CCOCC2)nc2ccccc12	11	1
c1cc(-c2ccnc(Nc3ccc(-n4cnc(N5CCOCC5)n4)cc3)n2)cc(N2CCOCC2)c1	-3	-3
O=C(NCCCN1CCCC1=O)c1cccc(NCCCN2CCCC2=O)c1	-13	2
COc1ccc(CC(=O)Nc2cc(Nc3ccccc3C(N)=O)c(C(F)(F)F)cn2)cc1	76*	32
COc1ccc(CCNc2cc(C)nc(Nc3ncccn3)n2)cc1	1	3
c1ccc(Nc2ccnc(Nc3ccncc3)n2)cc1	17	3
Nc1n[nH]c2c(Br)cc(NC(=O)C(O)c3ccc(Cl)cc3)cc12 (centres undefined)	34	-32
Cc1ncn(-c2ccc(Nc3nccc(Nc4cccc5ncccc45)n3)cc2)n1	3	8
COc1cc(Nc2cc(Nc3ccccc3C(N)=O)ccn2)ccc1N1CCOCC1	5	-5
CCCNC(=O)Cc1cn(-c2ccc(Nc3cccc(N(C)C)c3)nn2)c2ccccc12	21	21
COc1cc(Nc2nc(Nc3ccncn3)ncc2C)cc(OC)c1OC	15	23
CC(=O)Nc1ccc(NC(=O)c2cccc(-c3c(C)nn(C)c3C)n2)cc1	0	0
O=C(O)CCCC[C@H]1SC[C@H]2NC(=O)N[C@H]21	100*	nt
Cn1cnnc1-c1ccc(Nc2nccc(-c3ccc(NS(C)(=O)=O)cc3)n2)cc1	-14	1
Cc1cnc(Nc2ccc(N3CCOCC3)cc2)nc1NCCCN1CCCC1=O	44*	-7
O=C(CCl)Nc1nc(-c2ccc(Br)cc2)cs1	45*	nt
